PubChem BioAssay AID1159580 (chemical genetic matrix, 2015)
The whole screen tested about 5,500 compounds, of which about 2,000 (36%) were called active. About 18% were inconclusive and are not listed. Cut-off read from the data, not from the text of the source: active = normalized growth mostly below about 0.91 (no sharp cut-off); inconclusive = no clear call, values can overlap the other calls; inactive = mostly above about 0.92. Some of the results follow.

Test: chemical genetic growth profiling, strain panel (AID 1159580);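 note: tested at 20 µM; growth read once vehicle control cultures reached saturation at 30 °C; 1 = growth at the plate median or of vehicle wells; lower values mean less growth of the strain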
Conditions: S. cerevisiae deletion strains, growth OD

Measured: normalized growth

O=c1cc(-c2ccc(O)cc2)oc2cc(O)ccc12
inactive: locus YAL021C, strain ccr4, stronger effect = lower value 0.967 | locus YAL026C, strain drs2, stronger effect = lower value 0.95 | locus YAL030W, strain snc1, stronger effect = lower value 0.959 | locus YBL061C, strain skt5, stronger effect = lower value 0.967 | locus YBR009C, strain hhf1, stronger effect = lower value 0.929 | locus YBR023C, strain chs3, stronger effect = lower value 0.958 | locus YBR171W, strain sec66, stronger effect = lower value 0.981 | locus YBR231C, strain swc5, stronger effect = lower value 0.974 | locus YBR279W, strain paf1, stronger effect = lower value 0.974 | locus YCL011C, strain gbp2, stronger effect = lower value 0.948 | locus YCL016C, strain dcc1, stronger effect = lower value 0.976 | locus YCL061C, strain MRC1, stronger effect = lower value 0.976 | locus YCL069W, strain vba3, stronger effect = lower value 0.969 | locus YCR088W, strain abp1, stronger effect = lower value 0.957 | locus YDL005C, strain med2, stronger effect = lower value 0.963 | locus YDL040C, strain nat1, stronger effect = lower value 0.968 | locus YDR001C, strain nth1, stronger effect = lower value 0.96 | locus YDR069C, strain doa4, stronger effect = lower value 0.949 | locus YDR137W, strain rgp1, stronger effect = lower value 0.925 | locus YDR159W, strain sac3, stronger effect = lower value 0.866 | locus YDR195W, strain ref2 0.963 | locus YDR297W, strain sur2, stronger effect = lower value 0.966 | locus YDR334W, strain swr1, stronger effect = lower value 0.954 | locus YDR335W, strain msn5, stronger effect = lower value 0.984 | locus YDR392W, strain spt3, stronger effect = lower value 0.853 | locus YEL003W, strain gim4, stronger effect = lower value 0.972 | locus YEL037C, strain rad23, stronger effect = lower value 0.952 | locus YEL061C, strain CIN8 (second series), stronger effect = lower value 0.949 | locus YER015W, strain faa2, stronger effect = lower value 0.973 | locus YER016W, strain bim1, stronger effect = lower value 0.976 | locus YER111C, strain swi4, stronger effect = lower value 0.961 | locus YER155C, strain BEM2 (second series), stronger effect = lower value 0.897 | locus YFR010W, strain ubp6, stronger effect = lower value 0.941 | locus YGL167C, strain pmr1, stronger effect = lower value 0.945 | locus YGL173C, strain kem1, stronger effect = lower value 0.972 | locus YGL227W, strain vid30, stronger effect = lower value 0.941 | locus YGL240W, strain doc1, stronger effect = lower value 0.958 | locus YGL253W, strain hxk2, stronger effect = lower value 0.98 | locus YHR013C, strain ard1, stronger effect = lower value 0.925 | locus YHR027C, strain rpn1, stronger effect = lower value 0.957 | locus YHR030C, strain SLT2, stronger effect = lower value 0.948 | locus YHR079C, strain IRE1, stronger effect = lower value 0.935 | locus YHR142W, strain chs7, stronger effect = lower value 0.935 | locus YJL092W, strain hpr5, stronger effect = lower value 0.97 | locus YJL095W, strain BCK1 (second series), stronger effect = lower value 0.968 | locus YJL095W, strain BCK1, stronger effect = lower value 0.969 | locus YJL115W, strain asf1, stronger effect = lower value 0.968 | locus YJL129C, strain trk1, stronger effect = lower value 0.915 | locus YJL154C, strain vps35, stronger effect = lower value 0.975 | locus YJL164C, strain tpk1, stronger effect = lower value 0.962 | locus YJL166W, strain qcr8, stronger effect = lower value 0.969 | locus YJL187C, strain SWE1, stronger effect = lower value 0.964 | locus YJR066W, strain TOR1, stronger effect = lower value 0.938 | locus YKL160W, strain elf1, stronger effect = lower value 0.973 | locus YKR026C, strain gcn3, stronger effect = lower value 0.945 | locus YKR091W, strain srl3, stronger effect = lower value 0.964 | locus YLL001W, strain dnm1, stronger effect = lower value 0.958 | locus YLL026W, stronger effect = lower value 0.96 | locus YLL041C, strain sdh2, stronger effect = lower value 0.976 | locus YLR027C, strain aat2, stronger effect = lower value 0.953 | locus YLR113W, strain HOG1, stronger effect = lower value 0.918 | locus YLR221C, strain rsa3, stronger effect = lower value 0.974 | locus YLR258W, strain gsy2, stronger effect = lower value 0.956 | locus YLR262C, strain YPT6 (second series), stronger effect = lower value 0.926 | locus YLR320W, strain mms22, stronger effect = lower value 0.937 | locus YLR342W, strain FKS1, stronger effect = lower value 0.954 | locus YLR357W, strain rsc2, stronger effect = lower value 0.944 | locus YLR370C, strain arc18, stronger effect = lower value 0.948 | locus YLR384C, strain iki3, stronger effect = lower value 0.961 | locus YML120C, strain ndi1, stronger effect = lower value 0.948 | locus YMR058W, strain fet3, stronger effect = lower value 0.965 | locus YMR125W, strain sto1, stronger effect = lower value 0.941 | locus YMR129W, stronger effect = lower value 0.966 | locus YMR205C, strain PFK2, stronger effect = lower value 0.922 | locus YMR231W, strain pep5, stronger effect = lower value 0.966 | locus YNL071W, strain lat1, stronger effect = lower value 0.972 | locus YNL183C, strain NPR1, stronger effect = lower value 0.924 | locus YNL209W, strain ssb2, stronger effect = lower value 0.973 | locus YNL248C, strain rpa49, stronger effect = lower value 0.971 | locus YNL322C, strain KRE1 (second series), stronger effect = lower value 0.956 | locus YNR049C, strain mso1, stronger effect = lower value 0.964 | locus YOR001W, strain rrp6, stronger effect = lower value 0.979 | locus YOR070C, strain gyp1, stronger effect = lower value 0.971 | locus YOR080W, strain dia2, stronger effect = lower value 0.968 | locus YOR083W, strain WHI5, stronger effect = lower value 0.982 | locus YOR106W, strain vam3, stronger effect = lower value 0.946 | locus YOR231W, strain MKK1, stronger effect = lower value 0.942 | locus YOR265W, strain rbl2, stronger effect = lower value 0.975 | locus YOR270C, strain vph1, stronger effect = lower value 0.833 | locus YOR290C, strain snf2, stronger effect = lower value 0.921 | locus YPL051W, strain arl3, stronger effect = lower value 0.984 | locus YPL078C, strain atp4, stronger effect = lower value 0.963 | locus YPL106C, strain sse1, stronger effect = lower value 0.937 | locus YPL240C, strain hsp82, stronger effect = lower value 0.955 | locus YPL256C, strain CLN2, stronger effect = lower value 0.944
